# Compounds with a hit are over-represented: about 19% of the library has one in this group of screens.
# HT1080-NT tox – kills 2HG-producing HT-1080-NT fibrosarcoma cells. HT-1080-NT fibrosarcoma viability, CellTiter-Glo ATP luminescence, 48 h. Potency, µM (top dose mostly 46.1 µM), for inactives: at the top dose activity, negative = less viability, most hits filed as cytotoxic. 360,000 tested, 1.6% active;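 also: NT is the 2HG producing partner of a matched IDH1 knockdown line; potency is read from the fitted curve at half-maximal effect; 0% = DMSO-treated cells and -100% = media-only wells without cells; nearly all actives have a fitted effect of over 55% in size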
#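 750 cells/well, RPMI + 5% FBS; 2 h settle, compound pin-transfer, 48 h at 37 degrees C. CellTiter-Glo 10 min RT, luminescence. Normalized to DMSO and media-only wells.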
# DT40 TDP1 CPT – DT40-hTDP1 cell growth loss with CPT; chicken DT40 Tdp1-/-;hTDP1 cells + 20 nM CPT, ATP luminescence, 48 h; Potency, µM (highest dose often 46.2 µM), for the others: at the top dose activity change, negative = growth inhibition, actives largely listed as inhibitors; 420,000 tested, 12% active; also: potency is read from the fitted curve at half-maximal effect; nearly all actives have a fitted effect of over 55% in size
#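 Chicken DT40 Tdp1-/- cells complemented with human TDP1, 400 cells/well, exposed to compounds plus 20 nM camptothecin for at least 48 h at 37 C; viability read as ATP content by CellTiter-Glo luminescence.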
# HT1080 IDH1KD tx – kills HT-1080 cells with IDH1 knockdown. HT-1080 IDH1 knockdown viability, ATP luminescence, 48 h. Potency, µM (highest dose often 46.1 µM), without a hit: at the highest dose activity, negative = toxicity, hits mostly cytotoxic. 360,000 tested, 2% active;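 also: potency is read from the fitted curve at half-maximal effect; 0% = DMSO wells and -100% = cell-free medium wells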
#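 Assay cells: HT-1080 with IDH1 knockdown, 750 per well, RPMI/5% FBS. Exposure: 48 h at 37 °C following 2 h pre-incubation. Read: CellTiter-Glo luminescence; fitted concentration-response, curve class assigned.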
# IL1B secr inh – inflammasome signaling inhibition, IL-1 beta readout | THP-1 LPS/ATP IL-1B secretion, AlphaLISA, 16 h; hits give low values | activity change, % at 57.5 µM | 360,000 tested, 4.7% active; in the data active = activity change below about -50%; inconclusive = mostly about -30% to -49%
#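 THP-1 cells pretreated 1 hr with compounds (up to 57.5 uM final), then stimulated with LPS (250 ng/mL final) plus ATP (1.25 mM final); secreted IL-1B measured by AlphaLISA after 16 hr, decreased signal indicating inhibition.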
# DT40 TDP1 no CPT – qHTS for Inhibitors of human tyrosyl-DNA phosphodiesterase 1 (TDP1): qHTS in cells in absence of CPT | DT40 Tdp1-/- hTDP1 cells, no CPT, ATP luminescence, 48 h | Potency, µM (doses to about 46.2 µM), inactives show at the highest dose activity change, negative = growth inhibition, hits mostly inhibitors | AID 686978, 2013 | 420,000 tested, 15% active; also: potency is read from the fitted curve at half-maximal effect; nearly all actives have a fitted effect of over 55% in size
#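 Chicken DT40 Tdp1-/- cells complemented with human TDP1, screened without camptothecin (DMSO vehicle only), 400 cells/well. Compounds pin-transferred, cells incubated at 37 °C for at least 48 hr. Growth read as ATP-dependent luminescence (CellTiter-Glo, 30 min at RT).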
# uPA surface inh – blocks generation of uPA at the cell surface | AID 540303 | 330,000 tested, 0.31% active | Potency, µM (highest dose often 38.3 µM), inactives show top-dose activity change, negative = inhibition, hits mostly inhibitors | cell surface uPA generation assay, qHTS; active = well fitted inhibition curve with a large enough effect; inconclusive = small, poorly fitted or top-dose-only effect; inactive = no such curve, though single readings can be large or run the other way; tested in mouse RAW 264.7 cells; also: potency is read from the fitted curve at half-maximal effect; nearly all actives have a fitted effect of over 55% in size
# Numbers without * were called inactive; u = inconclusive; x = no result given; [ ] = remark or other dose. Unless noted, calls follow the shape of the dose curve; as a rule, active = well fitted curve in the direction sought with a large enough effect; inconclusive = small, poorly fitted or top-dose-only effect, or another doubt; inactive = no such curve, though single readings can be large; an effect the other way counts as inactive or inconclusive. Unless noted, % is scaled to controls: 0 for no effect and ±100 for the full control effect.
SMILES,HT1080-NT tox,DT40 TDP1 CPT,HT1080 IDH1KD tx,IL1B secr inh,DT40 TDP1 no CPT,uPA surface inh
C=CCn1c(SCC(=O)c2[nH]c(C)c(C(=O)OCC)c2C)nc2scc(-c3ccccc3)c2c1=O,-7%,12µM*,2%,12,16µM*,2%
Cc1cc(C(=O)COC(=O)c2cccc(O)c2)c(C)n1C1CC1,-10%,u,-27%,-6,u,-9%
O=C(CN(C1CCCCC1)S(=O)(=O)c1ccc(Cl)cc1)NCc1cccnc1,-2%,u,3%,0,16µM*,-2%
CCOC(=O)Cn1nc(C)n(-c2c(C)cccc2C)c1=O,9%,14%,2%,-62*,4%,-1%
O=C(CSc1ccccc1C(=O)NCc1ccccc1)NC1CCCCCCC1,5%,u,1%,-101*,u,u
COc1ccc2c(c1)c1c(c(=O)n(-c3ccc(OC)c(OC)c3)c(=O)n1Cc1ccc(F)cc1)n2C,x,-3%,x,x,-19%,x
Cc1ccc(S(=O)(=O)NCCC(=O)N2CCOCC2)cc1C,3%,-1%,2%,16,-2%,11%
CCOC(=O)c1noc2ncn(Cc3ccc([N+](=O)[O-])cc3)c(=O)c12,x,-16%,x,x,-8%,x
CN(C)c1ccc(/C=C/c2cc(N(C)C)nc3ccccc23)cc1,x,1µM*,x,x,0.89µM*,x
CC(C)C[C@H](NC(=O)C1CCN(S(=O)(=O)c2ccccc2)CC1)C(=O)NCc1ccccn1,1%,-3%,-1%,-13,13%,-9%
O=C(Nc1cccc2cccnc12)c1ccc2sc([C@@H]3O[C@H](CO)[C@H](O)[C@H](O)[C@H]3O)nc2c1,u,u,19%,-25,u,x
CC(C)C[C@H](NC(=O)C1CC(=O)N(c2ccc(F)cc2)C1)C(=O)N1CCCCC1 (stereo partly drawn),-1%,2%,9%,15,-6%,3%
CCOc1ccc(-c2cccc(NS(=O)(=O)c3ccccc3C(F)(F)F)c2)nn1,x,u,x,x,26µM*,x
CC1CCN(C(=O)C2CCN(C(=O)c3cc4sccc4n3Cc3ccc(F)cc3)CC2)CC1,u,21µM*,u,-16,18µM*,-19%
COc1ccc(Br)cc1S(=O)(=O)NCCc1cccs1,1%,-17%,0%,2,-5%,-24%
CN(C)S(=O)(=O)n1cc(/C=C(\NC(=O)c2ccccc2F)C(=O)N2CCCCC2)c2ccccc21,8%,-23%,6%,-18,u,x
Cc1nn(Cc2c(F)c(F)c(F)c(F)c2F)c(C)c1NC(=O)c1nn(C)cc1Br,8%,u,2%,u,-16%,4%
Cc1cc(C(=O)N2CCC2(C)C(=O)O)c(C)o1 (stereo not drawn),5%,-4%,14%,6,-3%,x
CC(Sc1nnc(COc2ccc(Cl)cc2)n1Cc1ccco1)C(=O)N1CCNC1=O (stereo not drawn),-2%[9.24 µM],u,-14%,0,u,-7%
O=C(Nc1ccc(F)cc1)C(c1ccccc1OC(F)(F)F)N1CCN(c2cccc(C(F)(F)F)n2)CC1 (stereo not drawn),-14%,u,-23%,-2,u,x
NC(N)=Nc1ccc(/C=C2\C=Cc3ccccc32)cc1,x,11µM*,x,x,13µM*,x
Cc1ccc(NC(=O)c2cc(S(=O)(=O)N3CCc4ccccc43)ccc2F)cc1Cl,x,4.1µM*,x,x,5.8µM*,x
Cc1cc(C)c2c(N=NN3CCOCC3)[nH]nc2n1,19%,-3%,18%,-9,-15%,4%
CCOC(=O)CCc1c(C)c2ccc(OCc3cc([N+](=O)[O-])ccc3OC)cc2oc1=O,10%,26µM*,20%,-1,23µM*,-1%
C=C(C)Cn1c2ccc(NC(=O)NCc3ccc(F)cc3)cc2c(=O)n1C,-4%,-15%,-10%,21,-26%,x
SMILES,HT1080-NT tox,DT40 TDP1 CPT,HT1080 IDH1KD tx,IL1B secr inh,DT40 TDP1 no CPT,uPA surface inh
O=C(Nc1nc(-c2ccc([N+](=O)[O-])cc2)cs1)c1c(F)cccc1F,-7%,-3%,-12%,-6,4.6µM*,-7%
Cc1ccc(NC(=O)C2CCN(S(=O)(=O)c3ccccc3)CC2)cc1,3%,-14%,1%,-13,-30%,0%
Cc1nc2ccc(NC(=O)CCS(=O)(=O)c3ccc(Cl)cc3)cc2s1,0%,12µM*,-2%,65,15µM*,-8%
CCN1C(=O)c2ccccc2S(=O)c2ccc(C(=O)N3CCN(C(=O)c4ccco4)CC3)cc21 (stereo not drawn),-3%,-24%,5%,10,-27%,-11%
Cc1ccc(N(C)C(=O)C2CCN(S(=O)(=O)c3cn(C)cn3)CC2)cc1,x,0%,x,x,-10%,x
Cc1ccc2nc(SCc3nc4cc(Cl)ccc4c(=O)[nH]3)[nH]c2c1,-11%,-9%,-3%,7,u,-12%
CCOC(=O)c1ccc(NC(=O)c2nc[nH]c2C(=O)NCCCCNC(=O)c2[nH]cnc2C(=O)Nc2ccc(C(=O)OCC)cc2)cc1,6%,u,12%,-1,4.6µM*,13%
COc1ccc(N(C)S(=O)(=O)c2cccc(C(=O)NC3CCC(C)CC3)c2)cc1 (stereo not drawn),-11%,u,-21%,u,16µM*,5%
COc1ccc2cc(C(N)=O)/c(=N\NC(=O)c3ccccc3)oc2c1,-1%,u,-8%,u,u,u
CCOc1ccc(NC(=O)Cn2nnc(C(=O)NCc3ccc4c(c3)OCO4)c2N)cc1,u,-2%,u,21,11%,7%
O=C(OCc1cc(=O)n2nc(-c3cccs3)sc2n1)c1ccc(F)cc1,x,-19%,x,x,-15%,x
COc1ccccc1CCC(=O)Nc1cc(S(=O)(=O)N2CCCCC2)ccc1N1CCN(C)CC1,3%,u,6%,u,21µM*,-6%
